Measured values as given in PubChem BioAssay (Tox21).
Records with an inconclusive call do not appear. Active and inactive are the calls of the source. Calls come from the whole dose curve; as a rule, active = well fitted curve in the direction sought with a large enough effect in the repeat runs; inconclusive = weak or mixed curves; inactive = no such curve, though single readings can be large; an effect the other way counts as inactive or inconclusive.

Legend:
[1] = qHTS RealTime-Glo MT Cell Viability Assay in HepG2 cells - 40 hour (AID 1224870); note: nearly all actives have a fitted effect of over 50% in size
Summary of the method: (§1)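 HepG2 cells (600/well) mixed with RealTime-Glo MT reagent, settled 5 h at 37 C/5% CO2 before compound addition. Nonlytic NanoLuc luminescence from viable-cell prosubstrate reduction read repeatedly during 40 h treatment at 37 C.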

[2] = A CellTox Green Cytotoxicity Assay to monitor cytotoxicity in HEK293 cells - 40 hour (AID 1224871); note: nearly all actives have a fitted effect of over 45% in size
Summary of the method: (§2)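 Tox21 screen in HEK293: membrane-impermeant cyanine dye fluoresces on binding dead-cell DNA; compound pinned 5 h post-seeding, plates held at 37 C, signal read repeatedly through 40 h.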

[3] = qHTS RealTime-Glo MT Cell Viability Assay in HEK293 cells - 16 hour (AID 1224872); note: top concentration of the series differs between compounds; nearly all actives have a fitted effect of over 50% in size
Summary of the method: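 Cells + reagent dispensed (600 cells/well, HEK293) → 5 h at 37 C/5% CO2 → 23 nL compound in DMSO pinned → 40 h at 37 C → luminescence read at 0, 8, 16, 24, 32, 40 h.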

[4] = qHTS RealTime-Glo MT Cell Viability Assay in HepG2 cells - 8 hour (AID 1224873); note: nearly all actives have a fitted effect of over 55% in size
Summary of the method: as §1

[5] = qHTS RealTime-Glo MT Cell Viability Assay in HEK293 cells - 40 hour (AID 1224874); conditions: RealTime-Glo luminescence; max response: stronger effect = lower value; note: nearly all actives have a fitted effect of over 50% in size
Summary of the method: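 HEK293 + NanoLuc + prosubstrate, 600 cells/well; 5 h, 37 C/5% CO2; compound 23 nL in DMSO by pintool; 37 C; luminescence read at 0, 8, 16, 24, 32 and 40 h time points.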

[6] = A CellTox Green Cytotoxicity Assay to monitor cytotoxicity in HEK293 cells - 24 hour (AID 1224875); note: series mostly up to about 77 µM; nearly all actives have a fitted effect of over 45% in size
Summary of the method: as §2

[7] = A CellTox Green Cytotoxicity Assay to monitor cytotoxicity in HepG2 cells - 16 hour (AID 1224876); note: nearly all actives have a fitted effect of over 45% in size
Summary of the method: (§3)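 Measurements at 0, 8, 16, 24, 32 and 40 h of treatment captured CellTox Green fluorescence in HepG2 cells that had been co-plated with reagent and preincubated 5 h at 37 C/5% CO2.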

[8] = qHTS RealTime-Glo MT Cell Viability Assay in HepG2 cells - 32 hour (AID 1224877); note: nearly all actives have a fitted effect of over 55% in size
Summary of the method: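 Real-time, nonlytic viability: 600 HepG2 cells/well mixed with NanoLuc enzyme plus prosubstrate; 5 h settle, compound (DMSO) added by pintool; luminescence monitored over 40 h at 37 C.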

[9] = A CellTox Green Cytotoxicity Assay to monitor cytotoxicity in HepG2 cells - 24 hour (AID 1224878); note: nearly all actives have a fitted effect of over 45% in size
Summary of the method: as §3

[10] = A CellTox Green Cytotoxicity Assay to monitor cytotoxicity in HepG2 cells - 40 hour (AID 1224879); note: nearly all actives have a fitted effect of over 40% in size
Summary of the method: as §3
% is set by controls: 0 for no effect and ±100 for the full control effect.

CCC[Si](OC)(OC)OC
inactive: Potency [1] | Potency [2] | Potency [3] | outcome [4] | max response [5] -8.66% | Potency [6] | Potency [7] | Potency [8] | Potency [9] | Potency [10]

O=C1OC(=O)C2CC=CCC12 (centres undefined)
inactive: Potency [1] | Potency [2] | Potency [3] | outcome [4] | max response [5] 0.701% | Potency [6] | Potency [7] | Potency [8] | Potency [9] | Potency [10]

CCc1cnc(C(=O)O)c(C(=O)O)c1
inactive: Potency [1] | Potency [2] | Potency [3] | outcome [4] | max response [5] 5.23% | Potency [6] | Potency [7] | Potency [8] | Potency [9] | Potency [10]

O=C(O)c1ccccc1-n1cc(C(=O)O)c(=O)c2cc(Nc3c(F)cc(F)cc3Cl)c(Cl)cc21
inactive: Potency [1] | Potency [2] | Potency [3] | outcome [4] | max response [5] 0.656% | Potency [6] | Potency [7] | Potency [8] | Potency [9] | Potency [10]

Sc1nc(S)nc(S)n1
inactive: Potency [1] | Potency [2] | Potency [3] | outcome [4] | max response [5] 5.08% | Potency [6] | Potency [7] | Potency [8] | Potency [9] | Potency [10]

CC1(C)[C@@H]2CC[C@]3(C2)[C@@H]1C(=O)CCC3(C)C
inactive: Potency [1] | Potency [2] | Potency [3] | outcome [4] | max response [5] 3.71% | Potency [6] | Potency [7] | Potency [8] | Potency [9] | Potency [10]

CC(=O)Nc1cccc(N)c1
inactive: Potency [1] | Potency [2] | Potency [3] | outcome [4] | max response [5] 15% | Potency [6] | Potency [7] | Potency [8] | Potency [9] | Potency [10]

CCCCCCCCOCCCN
inactive: Potency [1] | Potency [2] | Potency [3] | outcome [4] | max response [5] 2.92% | Potency [6] | Potency [7] | Potency [8] | Potency [9] | Potency [10]

O=C(O)c1cccnc1Nc1cccc(C(F)(F)F)c1
inactive: Potency [1] | Potency [2] | Potency [3] | outcome [4] | max response [5] -4.24% | Potency [6] | Potency [7] | Potency [8] | Potency [9] | Potency [10]

CC(=O)Oc1cccc2c1C(=O)c1c(OC(C)=O)cc(C(=O)O)cc1C2=O
inactive: Potency [1] | Potency [2] | Potency [3] | outcome [4] | max response [5] -10.8% | Potency [6] | Potency [7] | Potency [8] | Potency [9] | Potency [10]

OCC(O)c1ccccc1 (centres undefined)
inactive: Potency [1] | Potency [2] | Potency [3] | outcome [4] | max response [5] -20.6% | Potency [6] | Potency [7] | Potency [8] | Potency [9] | Potency [10]

CC/C=C\CCO
inactive: Potency [1] | Potency [2] | Potency [3] | outcome [4] | max response [5] 15.9% | Potency [6] | Potency [7] | Potency [8] | Potency [9] | Potency [10]

O=C(O)c1cccc(C(=O)O)c1C(=O)O
inactive: Potency [1] | Potency [2] | Potency [3] | outcome [4] | max response [5] -17% | Potency [6] | Potency [7] | Potency [8] | Potency [9] | Potency [10]

Nc1nc(Cl)nc2c1ncn2[C@H]1C[C@H](O)[C@@H](CO)O1
inactive: Potency [1] | Potency [2] | Potency [3] | outcome [4] | max response [5] -25.7% | Potency [6] | Potency [7] | Potency [8] | Potency [9] | Potency [10]

CCc1c(C)[nH]c2c1C(=O)C(CN1CCOCC1)CC2 (centres undefined)
inactive: Potency [1] | Potency [2] | Potency [3] | outcome [4] | max response [5] 2.91% | Potency [6] | Potency [7] | Potency [8] | Potency [9] | Potency [10]

Cc1cc(SC2=C(O)C[C@@](CCc3ccc(N)cc3)(C(C)C)OC2=O)c(C(C)(C)C)cc1CO
inactive: Potency [1] | Potency [2] | Potency [3] | outcome [4] | max response [5] -1.78% | Potency [6] | Potency [7] | Potency [8] | Potency [9] | Potency [10]

CC(C)(C(=O)O)c1ccc(C(O)CCCN2CCC(C(O)(c3ccccc3)c3ccccc3)CC2)cc1 (centres undefined)
inactive: Potency [1] | Potency [2] | Potency [3] | outcome [4] | max response [5] 1.75% | Potency [6] | Potency [7] | Potency [8] | Potency [9] | Potency [10]

O=C(O)c1cc(C(=O)O)c(C(=O)O)cc1C(=O)O
inactive: Potency [1] | Potency [2] | Potency [3] | outcome [4] | max response [5] 0.796% | Potency [6] | Potency [7] | Potency [8] | Potency [9] | Potency [10]

CCCCCCCCCCCC(=O)OCC
inactive: Potency [1] | Potency [2] | Potency [3] | outcome [4] | max response [5] 3.23% | Potency [6] | Potency [7] | Potency [8] | Potency [9] | Potency [10]

CCCCCCCCC(=O)OCC(C)OC(=O)CCCCCCCC (centres undefined)
inactive: Potency [1] | Potency [2] | Potency [3] | outcome [4] | max response [5] 0.14% | Potency [6] | Potency [7] | Potency [9] | Potency [10]

CCC(C)CCCC(C)(C)O (centres undefined)
inactive: Potency [1] | Potency [2] | Potency [3] | outcome [4] | max response [5] 21.8% | Potency [6] | Potency [7] | Potency [8] | Potency [9] | Potency [10]

CC(COc1ccccc1)NC(C)C(O)c1ccc(O)cc1 (centres undefined)
inactive: Potency [1] | Potency [2] | Potency [3] | outcome [4] | max response [5] -6.13% | Potency [6] | Potency [7] | Potency [8] | Potency [9] | Potency [10]

O=C(Cl)c1cc(Cl)cc(Cl)c1
inactive: Potency [1] | Potency [2] | Potency [3] | outcome [4] | max response [5] -8.34% | Potency [6] | Potency [7] | Potency [8] | Potency [9] | Potency [10]
